Assay outcomes (PubChem)
Only some compounds are listed: those with a hit (about 2.8% of all), similar ones and a draw of the others.
BRCA1 expr act = activators of BRCA1 expression. 380,000 compounds, 1.1% hits. Potency, µM (doses to about 46.1 µM), usual class: activators. MCF7-BRCA1-FFLuc reporter, luminescence, 48 h; response scale: scaled: vehicle 0%, 10 µM genistein 100%. AID 624202; further: nearly all actives have a fitted effect of over 80% in size
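MCF7-BRCA1-FFLuc, 2000 cells/well; 2 h attach, 37 °C/5% CO2; compound 48 h; luciferase substrate 15 min; luminescence end-point. Norm. to genistein 10 microM max activation and DMSO; concentration-response curves fitted.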
GLP-1R agonist = activates the human GLP-1 receptor | Potency, µM (highest dose often 45.6 µM), actives largely listed as activators | AID 624172 | HEK293 GLP-1R CRE-luciferase, luminescence, 4-6 h; cells express a hypersensitive GLP-1R form | 380,000 compounds, 0.007% hits | P43220
Target sequence (P43220 whole entry, looked up): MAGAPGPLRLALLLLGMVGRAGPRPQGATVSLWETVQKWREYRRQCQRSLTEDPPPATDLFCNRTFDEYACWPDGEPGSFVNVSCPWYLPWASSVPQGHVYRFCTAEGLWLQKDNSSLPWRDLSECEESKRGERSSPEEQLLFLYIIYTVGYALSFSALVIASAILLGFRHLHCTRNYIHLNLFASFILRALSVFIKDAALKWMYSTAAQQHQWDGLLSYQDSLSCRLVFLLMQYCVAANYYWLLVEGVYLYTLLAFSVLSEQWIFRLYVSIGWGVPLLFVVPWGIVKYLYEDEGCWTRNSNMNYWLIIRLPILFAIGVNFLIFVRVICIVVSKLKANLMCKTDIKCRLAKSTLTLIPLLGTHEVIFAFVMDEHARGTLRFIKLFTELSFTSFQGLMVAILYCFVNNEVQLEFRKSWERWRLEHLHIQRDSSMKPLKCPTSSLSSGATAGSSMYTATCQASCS
GLP1R cytotox = cytotoxic in the GLP-1 receptor inverse agonist counter-screen | HEK293 cAMP-luciferase reporter cells, luminescence, 24 h | Potency, µM (highest dose often 38.3 µM), actives largely listed as inhibitors | 410,000 compounds, 0.13% hits | AID 624418;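 further: loss of luciferase light is scored as toxicity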
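MLSMR compounds, 24 hr on cells at 37 deg C/5% CO2; luminescence after luciferase reagent (12 min RT). Inhibition counted as the undesired cytotoxic outcome.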
Mito fusion act = mitochondrial division inhibition or fusion activation; 320,000 compounds, 0.23% hits; AID 485298; Potency, µM (series often up to 46.1 µM), most hits filed as activators; S. cerevisiae fusion-defective mutant growth rescue, CellTiterGlo 48 h; further: nearly all actives have a fitted effect of over 45% in size
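Read-out: ATP-based luminescence (CellTiterGlo, 10 min ambient) reporting growth of fusion-defective ts yeast after 48 hours at 37C on glycerol/ethanol YPEG medium in the presence of compound.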
GLP1R inv ag = inverse agonists of human GLP-1 receptor | P43220 | HEK293 GLP-1R CRE-luciferase, luminescence, 24 h; GLP-1R form is constitutively active | Potency, µM (titrated, usually from 38.3 µM), most hits filed as inhibitors | 410,000 compounds, 1.6% hits | AID 624417; further: nearly all actives have a fitted effect of over 55% in size
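Readout was luciferase luminescence, measured 12 min after detection reagent at room temperature. Beforehand, GLP-1R reporter HEK293 cells had sat 12 h, then received compounds for 24 hr at 37 deg C.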
Of the large screens only hits and unclear results are named; the others gave an inactive call; ! = not active in a repeat. The call rests on the fitted dose curve; in most records, active means well fitted curve in the direction sought with a large enough effect; inconclusive means small, poorly fitted or top-dose-only effect, or another doubt; inactive means no such curve, though single readings can be large; an effect the other way counts as inactive or inconclusive.

CC(=O)c1cccc(NC(=O)N(c2ccccc2)c2ccccc2)c1	none
O=C(N/N=C/c1ccoc1)c1ccc([N+](=O)[O-])cc1	none
O=C(NCc1cccc(C(F)(F)F)c1)c1cc(Cl)ccc1Cl	GLP1R inv ag inconclusive
CN1C[C@@H]2C(c3ccc(Cl)nc3)C3(c4ccc(C#N)cc4)CC2(C3)[C@H]1c1ccccc1 (some centres not stated)	GLP1R inv ag inconclusive
O=C(CCc1ccccc1)Nc1ccc(N2CCCCC2)cc1	BRCA1 expr act 11µM
CCCSc1nc2sc3c(c2c(=O)n1CC)CC(C)(C)OC3	GLP1R inv ag 10µM
CCOC(=O)c1cnc(SC)nc1N	none
CC(C)(C)c1ccc(CN(Cc2ccccc2)C(c2ccccn2)c2nnnn2C(C)(C)C)cc1 (configuration not stated)	GLP1R inv ag 3.2µM
S=C(Nc1cc(Cl)cc(Cl)c1)NC1CCN(Cc2ccccc2)CC1	GLP1R cytotox inconclusive, GLP1R inv ag 4µM
COc1ccc(-n2c(=O)c3c4c(sc3n(Cc3ccccc3C)c2=O)CCCC4)c(OC)c1	none (no result: BRCA1 expr act, GLP-1R agonist, Mito fusion act)
N#CC1(c2ccc(NC(=O)c3ccccc3)cc2)CCCC1	none (no result: BRCA1 expr act, GLP-1R agonist, GLP1R cytotox, GLP1R inv ag)
CCSc1ncc(Cl)c(C(=O)Nc2cccc(Cl)c2)n1	GLP1R inv ag inconclusive (no result: BRCA1 expr act, GLP-1R agonist, Mito fusion act)
N/C(=N/OC(=O)c1cccc([N+](=O)[O-])c1)c1cccc([N+](=O)[O-])c1	BRCA1 expr act 7.1µM
COc1ccc(C(=O)NCCS(=O)(=O)NCCc2ccccc2)cc1	BRCA1 expr act 4.5µM
FC(F)(F)c1cc(CCN2C(=S)NC[C@@H]2Cc2ccccc2)cc(C(F)(F)F)c1	GLP1R cytotox inconclusive, GLP1R inv ag 7.9µM
C[C@H](O)[C@@H]1CN2CCc3c([nH]c4ccc(-c5ccc6c(c5)OCO6)cc34)[C@@H]2C[C@@H]1N(C)C(=O)Nc1cc(Cl)cc(Cl)c1	GLP1R cytotox inconclusive, GLP1R inv ag 2.8µM (no result: Mito fusion act)
COc1ccc(/C=C/c2nnc(NC(C)=O)s2)cc1	BRCA1 expr act inconclusive, GLP1R cytotox inconclusive, GLP1R inv ag inconclusive
Cc1ccc(N(CC(=O)Nc2cc(Cl)ccc2Oc2ccccc2)S(C)(=O)=O)cc1C	GLP1R inv ag inconclusive
COc1ccc(CCNS(=O)(=O)CCNC(=O)c2ccccc2)cc1	none
COc1ccccc1Nc1cc(C(=O)NCCCN(C)c2ccccc2)c2ccccc2n1	GLP1R inv ag 5.6µM (no result: BRCA1 expr act, GLP-1R agonist, Mito fusion act)
c1ccc(CNc2ccc3ccccc3n2)nc1	BRCA1 expr act inconclusive
COC(=O)c1ccc(C)c(NC(=O)CCSc2ccc(Cl)cc2)c1	GLP1R inv ag inconclusive
OC(COc1ccc2c(c1)OCO2)CN1CCCCC1 (configuration not stated)	none
Cc1cc(C)c(C#N)c(SCC(=O)Nc2ccc3c(c2)OCO3)n1	BRCA1 expr act 11µM
CC(C)(C)CC(C)(C)NCC(O)COc1ccc2c(c1)CCC2 (configuration not stated)	GLP1R cytotox inconclusive, GLP1R inv ag 10µM (no result: Mito fusion act)
CCc1nnc(NC(=O)c2cc(C)oc2C)s1	BRCA1 expr act 5.62µM
Cn1nc(C(C)(C)C)c([N+](=O)[O-])c1C(=O)Nc1ccc(Br)cc1	GLP1R inv ag 2.8µM
COc1ccc(C(=O)Cc2nnc(C)s2)cc1	BRCA1 expr act 7.08µM
Cc1ccc(NC(=O)C(C)Oc2ccccc2)cc1S(=O)(=O)N1CCCCCC1 (configuration not stated)	GLP1R inv ag 12.6µM
Cc1ccc(-c2csc3ncnc(NCCN4CCOCC4)c23)cc1	GLP1R inv ag inconclusive
COc1ccc(Cn2c(SCc3ccc(C(=O)NC4CCCC4)cc3)nc3cccnc32)cc1	none (no result: BRCA1 expr act, GLP-1R agonist, Mito fusion act)
CSc1nn(Cc2cccc(Cl)c2)c(N(C(C)=O)C(C)=O)c1S(=O)(=O)c1ccccc1	GLP1R inv ag 13µM (no result: Mito fusion act)
Cc1cc(Cl)cc(Cl)c1OCCOc1cccc2cccnc12	Mito fusion act inconclusive, GLP1R inv ag 8.9µM
CCCCN(CC)C(=O)Cc1c(C(=O)O)[nH]c2ccc(Cl)cc12	none
CCCCCCCCn1c(=O)c(C(=O)OC)c(N)c2ccccc21	GLP1R inv ag inconclusive
CCc1ccc(S(=O)(=O)NCCc2csc(-c3cccnc3)n2)s1	none
CCS(=O)(=O)c1ccc(C=NNc2nc3ccccc3o2)cc1	BRCA1 expr act inconclusive (no result: Mito fusion act)
O=C1C(Nc2ccccc2)=C/C(=N/S(=O)(=O)c2cccs2)c2ccccc21	GLP1R cytotox 4.47µM
O=C(NC1CCN(Cc2ccccc2)CC1)c1cccc(S(=O)(=O)Nc2ccc(Br)cc2)c1	GLP1R inv ag inconclusive
COC(=O)c1c(NC(=O)Cc2cccs2)sc(C(=O)NC2CCCCC2)c1C	BRCA1 expr act 3.2µM (no result: Mito fusion act)
Cc1cccc(Cn2cc(C(=O)Nc3ccc(F)c(C(F)(F)F)c3)ccc2=O)c1	GLP1R inv ag 10µM (no result: BRCA1 expr act, GLP-1R agonist, Mito fusion act)
O=C(/C(=C(\O)c1ccccc1)c1nc2ccccc2[nH]1)c1ccccc1	GLP1R cytotox inconclusive, GLP1R inv ag 10µM
COc1ccc([C@H]2C[C@@H](O)[C@H](n3cc(C4CC4)nn3)CN2CC2CCCCC2)cc1	GLP1R inv ag 7.9µM (no result: Mito fusion act)
Cc1ccc(-n2nc3c(=O)n(C(C)C(=O)NCCCc4ccccc4)nc(C)c3c2C)cc1 (configuration not stated)	GLP1R inv ag 5µM
O=C(O)c1ccc(NCc2ccc(Br)cc2)cc1	none
O=c1c(Cc2ccc(F)cc2)c(O)ccn1Cc1cccc(Cl)c1	GLP1R inv ag 7.9µM
OCCCNc1nc(-c2ccc(Cl)cc2)nc2ccccc12	GLP1R inv ag inconclusive
CC(C)NC(=O)c1n[nH]c(=O)c2ccccc12	none
c1ccc(-c2ccc(OCCCn3cncn3)cc2)cc1	BRCA1 expr act 11µM
O=S(=O)(O)c1ccc(N=Nc2ccccc2)cc1	none
CC(C)c1cc(NCCOCCO)n2c(nc3ccccc32)c1C#N	none
COc1cccc(NC(=O)CN(C)S(=O)(=O)/C=C/c2ccccc2)c1	GLP1R inv ag inconclusive
Clc1ccccc1/C=C/C=N/Nc1nc(N2CCOCC2)nc(N2CCOCC2)n1	GLP1R inv ag inconclusive
CCCOc1ccc(-c2nc(SCC(=O)c3ccc(Cl)cc3)n[nH]2)cc1	none (no result: BRCA1 expr act, GLP-1R agonist, Mito fusion act)
Cc1nc2c(ccc3c([N+](=O)[O-])cccc32)c(C)c1C	none
C=C1C(=O)[C@]23C[C@H]1CCC2[C@]1(C)CCC[C@@](C)(C(=O)O)C1C[C@@H]3O (some centres not stated)	GLP1R cytotox inconclusive, GLP1R inv ag 1.8µM (no result: Mito fusion act)
